# Structures can show the parent of a compound that is named as a salt.
# Test system: HEPG2
# Assay: Euclidean distance of Cell Painting phenotypic profile (signed KS, 77 features) to DMSO centroid (dimensionless distance); 5 or 10 uM (library dependent); higher = stronger phenotypic change vs DMSO (phenoactivity)
# Settings: 48 h
# Outline: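 Phenoactivity is computed as Euclidean distance to the median vehicle profile. The profiles, drawn from 77 Harmony features scored as signed Kolmogorov-Smirnov statistics versus same-plate vehicle wells, were corrected for plate position, correlation-weighted and replicate-averaged at the top dose. Stained cells were imaged confocally at 20X (9 fields/well) after 48 h with library compounds at 10 or 5 uM, 0.1% DMSO final, in five cancer lines and a healthy fibroblast line.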
row,Structure (SMILES),Euclidean distance
1,O=C(O)COc1nn(Cc2ccccc2)c2ccccc12 [Bendazac],0.558
2,COc1ccc(Cl)cc1NC(=O)Nc1cc(C)nc2ccccc12,0.631
3,C#C[C@]1(OC(C)=O)CC[C@H]2[C@@H]3CCC4=C[C@@H](OC(C)=O)CC[C@@H]4[C@H]3CC[C@@]21C [Ethynodiol diacetate],0.735
4,CN[C@H]1C(=O)N[C@@H]2Cc3ccc(cc3)Oc3cc4cc(c3O[C@@H]3O[C@H](C(=O)O)[C@@H](O)[C@H](O)[C@H]3NC(=O)CCCCCCCCC(C)C)Oc3ccc(cc3Cl)[C@@H](O)[C@@H]3NC(=O)[C@H](NC(=O)[C@@H]4NC(=O)[C@@H](NC2=O)c2cc(cc(O)c2Cl)Oc2cc1ccc2O)c1ccc(O)c(c1)-c1c(O[C@H]2O[C@H](CO)[C@@H](O)[C@H](O)[C@@H]2O)cc(O)cc1[C@@H](C(=O)NCCCN(C)C)NC3=O [Dalbavancin],0.566
5,Cc1nccn1CC1CCc2c(c3ccccc3n2C)C1=O (centres undefined) [Ondansetron Hydrochloride Dihydrate],1.39
6,CCC(=O)O[C@]1(C(=O)CCl)[C@@H](C)C[C@H]2[C@@H]3CCC4=CC(=O)C=C[C@]4(C)[C@@]3(F)[C@@H](O)C[C@@]21C [Clobetasol propionate],0.79
7,CNC[C@H](O)c1ccc(O)c(O)c1 [Epinephrine HCl],0.644
8,CCOC(=O)C1=C(COCCN)NC(C)=C(C(=O)OC)C1c1ccccc1Cl (centres undefined) [Amlodipine],1.06
9,Cc1c(O)cccc1C(=O)N[C@@H](CSc1ccccc1)[C@H](O)CN1C[C@H]2CCCC[C@H]2C[C@H]1C(=O)NC(C)(C)C [Nelfinavir Mesylate],1.01
10,Cc1nnc(SCC2=C(C(=O)O)N3C(=O)[C@@H](NC(=O)Cn4cc(Cl)c(=O)c(Cl)c4)[C@H]3SC2)s1 [Cefazedone],0.733
11,Cc1ccc([C@@H]2O[C@H](CO)[C@@H](O)[C@H](O)[C@H]2O)cc1Cc1ccc(-c2ccc(F)cc2)s1 [Canagliflozin hemihydrate],1.06
12,C/C(=N\NC(=S)N1CCC1)c1ccccn1,4.41
13,C[n+]1c2ccccc2nc2ccccc21 [Phenazine methosulfate],3.66
14,COC(=O)C1=C(C)NC(C)=C(C(=O)OC2CCCN(Cc3ccccc3)C2)C1c1cccc([N+](=O)[O-])c1 (centres undefined) [Benidipine HCl],0.713
15,Nc1nccc(Oc2ccc(NC(=O)c3c[nH]cc(-c4ccc(F)cc4)c3=O)cc2F)c1Cl,1.17
16,CC(C)N(CCC(=O)c1ccc2ccccc2c1)Cc1ccccc1,0.594
17,O=C1c2c(O)ccc(O)c2C(=O)c2c(NCCNCCO)ccc(NCCNCCO)c21 [Mitoxantrone 2HCl],5.09
18,NCCc1c[nH]cn1 [Histamine Phosphate],1.23
19,C=C1CC[C@H]2C(=C)CC[C@H]3C(=C)C(=O)O[C@@H]3[C@@H]12 [Dehydrocostus Lactone],3.68
20,CCCC(=O)OCOC(=O)C1=C(C)NC(C)=C(C(=O)OC)C1c1cccc(Cl)c1Cl (centres undefined) [Clevidipine Butyrate],2.16

row,Structure (SMILES),Euclidean distance
1,CN1CCN(C2=Nc3cc(Cl)ccc3Nc3ccccc32)CC1 [Clozapine],1.03
2,COCC(=O)Nc1c(I)c(C(=O)NCC(O)CO)c(I)c(C(=O)N(C)CC(O)CO)c1I (centres undefined) [Iopromide],0.445
3,CNCCC=C1c2ccccc2CCc2ccccc21 [Nortriptyline hydrochloride],1.8
4,CC[C@@H](CO)NCCN[C@@H](CC)CO [Ethambutol 2HCl],0.465
5,CC#CCn1c(N2CCC[C@@H](N)C2)nc2c1c(=O)n(Cc1nc(C)c3ccccc3n1)c(=O)n2C [Linagliptin],0.628
6,CONC(=O)Nc1ccc(-c2sc3c(c2CN(C)C)c(=O)n(-c2ccc(OC)nn2)c(=O)n3Cc2c(F)cccc2F)cc1 [Relugolix],0.841
7,Cc1ccc(/C(=C\CN2CCCC2)c2ccccn2)cc1 [Triprolidine Hydrochloride],1.31
8,NCCCC[C@H](NC(=O)[C@@H](NC(=O)[C@H](Cc1c[nH]c2ccccc12)NC(=O)[C@H](CCCCN)NC(=O)[C@H](CCCCN)NC(=O)[C@H](Cc1c[nH]c2ccccc12)NC(=O)[C@H](Cc1c[nH]c2ccccc12)NC(=O)[C@H](CCCCN)NC(=O)[C@@H](N)CCCCN)C(c1ccccc1)c1ccccc1)C(N)=O,1.2
9,Nc1nccc2c1ncn2C1C=C(CO)C(O)C1O (centres undefined) [3-Deazaneplanocin A (DZNeP)],1.23
10,Clc1ccc(Nc2nnc(Cc3ccncc3)c3ccccc23)cc1 [Vatalanib (PTK787) 2HCl],1.42
11,O=c1cc(-c2ccccc2)oc2cc(O)c(O)c(O)c12 [Baicalein],0.918
12,C/C=C1/[C@H](O[C@@H]2O[C@H](CO)[C@@H](O)[C@H](O)[C@H]2O)OC=C(C(=O)OC)[C@H]1CC(=O)OCCc1ccc(O)c(O)c1 [Oleuropein],0.64
13,C[C@@H]1O[C@@H](Oc2c(-c3ccc(O)c(O)c3)oc3cc(O)cc(O)c3c2=O)[C@H](O)[C@H](O)[C@H]1O [Quercitrin],0.738
14,C=C(CC)C(=O)c1ccc(OCC(=O)O)c(Cl)c1Cl [Ethacrynic Acid],1.05
15,CC[C@H](C)[C@H](NC(=O)[C@H]([C@@H](C)CC)N(C)C(C)=O)C(=O)N[C@H](C(=O)N[C@@H](CC(C)C)C(=O)[C@@]1(C)CO1)[C@@H](C)O [Epoxomycin],2.95
16,Oc1c(Cl)cc(Cl)c(Cl)c1Cc1c(O)c(Cl)cc(Cl)c1Cl [Hexachlorophene],2.53
17,C[C@H](CCC(=O)O)[C@H]1CC[C@H]2[C@@H]3CC[C@@H]4C[C@H](O)CC[C@]4(C)[C@H]3C[C@H](O)[C@]12C [Deoxycholic acid],0.87
18,CC(=O)O[C@H]1C(=O)[C@@]2(C)[C@H]([C@H](OC(=O)c3ccccc3)[C@]3(O)C[C@H](OC(=O)[C@H](O)[C@@H](NC(=O)c4ccccc4)c4ccccc4)C(C)=C1C3(C)C)[C@]1(OC(C)=O)CO[C@@H]1C[C@@H]2O [Paclitaxel],2.08
19,Cc1ccccc1OCC(O)CO (centres undefined) [Mephenesin],0.549
